The values that follow come from PubChem BioAssay.

SMILES strings stand for the structures. Activity calls are given as the source filed them.

The subject of assay [1] is Plasmodium falciparum Sir2 (PF13_0152, Sir2A). Kind of assay: Plasmodium falciparum Sir2A binding compounds – biochemical, small-molecule microarray, 635 nm fluorescence, primary screen (AID 1098).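 Note: score merges spot fluorescence intensity with its signal-to-noise ratio.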 The following applies: fluorescence 635 nm, higher = more signal.
The nature of assay [2]: probe aDKK1 binding to arrayed compounds – biochemical, biotinylated probe, 635/667 nm fluorescence, primary screen (AID 1099).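 Note: score merges 667nm spot fluorescence with signal to noise across triplicate slides.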 The following applies: small-molecule microarray, higher = more signal.
Assay [3] in a line: probe aCHRDL2 binding to arrayed compounds – biochemical, biotinylated probe, 635/667 nm fluorescence, primary screen (AID 1100). The following applies: small-molecule microarray, higher = more signal.
Assay [4] is described as follows: change in splice reporter luminescence, either direction, cell-based, HEK293, spliceosome inhibition project, primary screen (AID 1101).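 Note: HEK293 cells carrying a splicing-competent luciferase reporter gene; test concentration not given here.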 As to conditions: HEK293 splicing luciferase reporter, 24 h, higher = more signal, called active from +8 up or from −8 down. In general terms: Reporter assays use an easily measured gene product as a stand-in for the process of interest.

Assay [5] has as its target Fibroblast growth factor 10 (Homo sapiens) (UniProt O15520). Kind of assay: compounds binding fibroblast growth factor 10 – biochemical, small-molecule microarray, 635 nm fluorescence, primary screen (AID 1102). The following applies: FGF10 binding, fluorescence 635 nm, higher = more signal.
Assay [6] relates to glycogen synthase kinase-3 (GSK3A per assay name; protocol says GSK3B). Kind of assay: compounds binding glycogen synthase kinase-3 – biochemical, small-molecule microarray, 635 nm fluorescence, GSK3A, primary screen (AID 1103). Note: the record names both GSK3A and GSK3B. The following applies: fluorescence 635 nm, higher = more signal.
Assay [7] has as its target Epidermal growth factor receptor (Homo sapiens) (UniProt P00533). Kind of assay: compounds binding epidermal growth factor receptor – biochemical, small-molecule microarray, 635 nm fluorescence, primary screen (AID 1104).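 Note: score merges 667 nm emission intensity with spot signal to noise over triplicate slides.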 As to conditions: EGFR binding, higher = more signal.
Assay [8] concerns the target Follistatin-related protein 3 (Homo sapiens) (UniProt O95633). Kind of assay: compounds binding follistatin-related protein 3 – biochemical, small-molecule microarray, 635 nm fluorescence, primary screen (AID 1105).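 Note: score merges emission near 667 nm and signal to noise per printed spot across three slides.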 The following applies: FSTL3 binding, higher = more signal.
The target in assay [9] is Dickkopf-related protein 1 (Homo sapiens) (UniProt O94907). Kind of assay: small molecules binding DKK1 protein – biochemical, small-molecule microarray, 635 nm fluorescence scan, primary screen (AID 1106).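 Note: score merges emission near 667 nm with signal to noise over three replicate slides.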 The following applies: higher = more signal.
Chain of Dickkopf-related protein 1 (Homo sapiens) (O94907 whole entry, looked up): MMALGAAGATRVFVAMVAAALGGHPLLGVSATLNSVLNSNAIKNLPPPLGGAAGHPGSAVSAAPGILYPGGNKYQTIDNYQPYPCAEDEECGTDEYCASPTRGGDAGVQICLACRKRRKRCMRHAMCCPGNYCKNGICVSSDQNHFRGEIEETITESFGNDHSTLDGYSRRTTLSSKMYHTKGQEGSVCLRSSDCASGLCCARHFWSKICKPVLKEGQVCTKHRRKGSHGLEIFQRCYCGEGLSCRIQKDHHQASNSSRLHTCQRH
The test system of assay [10] is Inhibin beta A chain (activin A). Kind of assay: small molecules binding activin A – biochemical, small-molecule microarray, 635 nm fluorescence scan, primary screen (AID 1107).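 Note: mouse activin A protein probed at 4.33 µg/mL on printed slides; score merges bound-protein fluorescence near 667 nm with spot signal-to-noise.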 As to conditions: INHBA, higher = more signal.
Assay [11] has as its system Human papillomavirus type 1a protein E7 (residues 44-93). Kind of assay: small molecules binding HPV E7 44-93 – biochemical, small-molecule microarray, residues 44-93, 635 nm fluorescence, primary screen (AID 1108).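 Note: E7 fragment applied at 1 µg/mL in TBST for 1 h at 4 C; score combines spot fluorescence with its signal to noise ratio.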 The following applies: fluorescence 635 nm, higher = more signal.
The nature of assay [12]: hepatitis C replication reporter changes, two-sided – Huh7 cells, luciferase reporter, HCV replication inhibitor project, primary screen (AID 1109).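 Note: huh7 hepatoma cells harbouring a luciferase neomycin HCV replicon reporter; luciferase luminescence as measure of HCV replicon replication; test concentration not given here.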 The following applies: Huh7 HCV replicon luciferase reporter, 48 h; higher = more signal.
Assay [13] concerns the target Left-right determination factor 2 (Homo sapiens) (UniProt O00292). Kind of assay: small molecules binding LEFTY2 protein – biochemical, small-molecule microarray, 635 nm fluorescence scan, primary screen (AID 1110). The following applies: higher = more signal.
Assay [14] concerns the target Calmodulin-1 (Homo sapiens) (UniProt P0DP23). Kind of assay: small molecules binding calmodulin-1 with EGTA – biochemical, small-molecule microarray, Cy5-labelled CALM1, profiling panel (AID 1111).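 Note: labelled calmodulin applied in Tris saline Tween buffer holding calcium plus EGTA and DTT.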 As to conditions: Cy5-CALM1 binding fluorescence, higher = more signal.
Assay [15] has the same target. The assay is described as follows: small molecules binding Ca-loaded calmodulin-1 – biochemical, small-molecule microarray, Cy5-labelled CALM1, plus calcium, artefact control for SMM control-protein annotation, profiling panel (AID 1112).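 Note: score merges spot fluorescence with signal to noise from triplicate slides.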 As to conditions: Cy5-CALM1 binding fluorescence, higher = more signal.
Assay [16] in a line: probe aWnt5a binding to arrayed compounds – biochemical, biotinylated probe, 635/667 nm fluorescence, primary screen (AID 1113).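 Note: score merges 667 nm fluorescence intensity with signal-to-noise per printed feature.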 The following applies: small-molecule microarray, higher = more signal.
The nature of assay [17]: probe aShh binding to arrayed compounds – biochemical, biotinylated probe, 635/667 nm fluorescence, primary screen (AID 1114).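 Note: probe is biotin-labelled aShh protein from a stem cell growth factor screen; measures binding of labelled protein to compounds printed on the slide; score merges feature fluorescence at 667 nm with signal-to-noise.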 The following applies: small-molecule microarray, higher = more signal.
The nature of assay [18]: probe aNog binding to arrayed compounds – biochemical, biotinylated probe, 635/667 nm fluorescence, primary screen (AID 1115).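 Note: probe is biotinylated aNog protein used at 0.15 µg/mL for 1 h at 4 C; z-score combines 667 nm fluorescence of each spot with its signal to noise.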 The following applies: small-molecule microarray, higher = more signal.
Assay [19] concerns the target Torsin-1A-interacting protein 1 (Homo sapiens) (UniProt Q5JTV8). Kind of assay: compound microarray binding of lysate hLAP1 – cell lysate, small-molecule microarray, COS7 lysate, 635/667 nm fluorescence, primary screen (AID 1116). As to conditions: 635 nm fluorescence, higher = more signal.
The target of assay [20] is Alpha-bungarotoxin (Bungarus multicinctus) (UniProt P60615). Kind of assay: compounds binding labelled alpha-BTX control protein – biochemical, small-molecule microarray, Alexa647 label, 635/667 nm fluorescence, artefact control for SMM control protein annotation, profiling panel (AID 1117). As to conditions: alpha-BTX-A647 binding fluorescence, higher = more signal.
Chain of Alpha-bungarotoxin (Bungarus multicinctus) (P60615 whole entry, looked up): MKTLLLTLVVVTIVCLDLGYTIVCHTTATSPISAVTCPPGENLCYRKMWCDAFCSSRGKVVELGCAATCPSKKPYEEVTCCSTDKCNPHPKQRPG

Chain of Fibroblast growth factor 10 (Homo sapiens) (O15520 whole entry, looked up): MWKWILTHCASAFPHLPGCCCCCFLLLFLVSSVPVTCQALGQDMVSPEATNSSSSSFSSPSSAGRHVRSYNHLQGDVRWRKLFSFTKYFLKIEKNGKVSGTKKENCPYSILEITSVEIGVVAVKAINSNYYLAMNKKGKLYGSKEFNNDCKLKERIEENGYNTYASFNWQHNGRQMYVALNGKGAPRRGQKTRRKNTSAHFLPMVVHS
Chain of Epidermal growth factor receptor (Homo sapiens) (P00533 whole entry, looked up): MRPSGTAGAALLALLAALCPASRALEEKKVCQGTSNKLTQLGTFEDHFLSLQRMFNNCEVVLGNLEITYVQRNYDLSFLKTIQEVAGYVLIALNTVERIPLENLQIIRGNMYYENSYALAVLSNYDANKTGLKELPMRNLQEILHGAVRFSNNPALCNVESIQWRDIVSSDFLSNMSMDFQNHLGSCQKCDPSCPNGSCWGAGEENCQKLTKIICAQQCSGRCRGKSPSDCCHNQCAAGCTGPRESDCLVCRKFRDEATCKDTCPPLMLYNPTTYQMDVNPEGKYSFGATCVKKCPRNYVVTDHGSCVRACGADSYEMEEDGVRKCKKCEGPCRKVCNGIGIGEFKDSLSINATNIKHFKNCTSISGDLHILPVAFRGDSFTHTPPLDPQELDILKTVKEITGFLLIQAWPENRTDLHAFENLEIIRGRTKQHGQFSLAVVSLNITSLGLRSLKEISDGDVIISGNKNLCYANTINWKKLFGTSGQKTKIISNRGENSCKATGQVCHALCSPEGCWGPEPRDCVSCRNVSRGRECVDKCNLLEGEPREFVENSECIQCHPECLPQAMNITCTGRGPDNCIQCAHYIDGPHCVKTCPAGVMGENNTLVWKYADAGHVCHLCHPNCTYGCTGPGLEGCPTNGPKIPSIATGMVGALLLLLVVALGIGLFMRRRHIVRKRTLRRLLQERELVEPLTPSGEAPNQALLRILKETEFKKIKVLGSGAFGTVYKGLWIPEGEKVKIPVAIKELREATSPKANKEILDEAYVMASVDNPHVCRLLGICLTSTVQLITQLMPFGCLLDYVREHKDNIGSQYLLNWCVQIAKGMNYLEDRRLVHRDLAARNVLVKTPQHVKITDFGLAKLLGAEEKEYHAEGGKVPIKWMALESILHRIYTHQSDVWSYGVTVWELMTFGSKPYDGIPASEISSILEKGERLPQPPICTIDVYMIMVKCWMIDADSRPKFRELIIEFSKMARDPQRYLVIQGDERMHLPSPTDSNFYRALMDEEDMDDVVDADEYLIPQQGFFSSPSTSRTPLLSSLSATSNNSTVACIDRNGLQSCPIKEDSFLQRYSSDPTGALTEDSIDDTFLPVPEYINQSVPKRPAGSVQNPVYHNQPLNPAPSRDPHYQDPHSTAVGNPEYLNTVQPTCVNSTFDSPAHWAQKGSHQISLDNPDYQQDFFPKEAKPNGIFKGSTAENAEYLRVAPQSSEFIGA
Chain of Torsin-1A-interacting protein 1 (Homo sapiens) (Q5JTV8 whole entry, looked up): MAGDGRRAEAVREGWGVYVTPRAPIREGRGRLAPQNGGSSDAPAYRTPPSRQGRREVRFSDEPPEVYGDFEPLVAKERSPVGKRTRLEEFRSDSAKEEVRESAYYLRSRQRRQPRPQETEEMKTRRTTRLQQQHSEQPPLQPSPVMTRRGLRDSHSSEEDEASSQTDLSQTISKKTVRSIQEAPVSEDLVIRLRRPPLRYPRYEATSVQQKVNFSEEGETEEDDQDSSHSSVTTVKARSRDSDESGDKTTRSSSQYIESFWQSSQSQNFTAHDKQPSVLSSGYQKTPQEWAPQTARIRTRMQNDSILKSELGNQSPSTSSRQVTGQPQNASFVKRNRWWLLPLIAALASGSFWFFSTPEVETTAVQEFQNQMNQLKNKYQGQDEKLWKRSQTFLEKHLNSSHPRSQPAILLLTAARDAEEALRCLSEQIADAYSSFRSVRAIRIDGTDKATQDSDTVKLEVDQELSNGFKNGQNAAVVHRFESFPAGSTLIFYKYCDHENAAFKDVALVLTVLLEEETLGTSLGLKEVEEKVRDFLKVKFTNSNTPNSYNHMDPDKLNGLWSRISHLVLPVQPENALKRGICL
Chain of Left-right determination factor 2 (Homo sapiens) (O00292 whole entry, looked up): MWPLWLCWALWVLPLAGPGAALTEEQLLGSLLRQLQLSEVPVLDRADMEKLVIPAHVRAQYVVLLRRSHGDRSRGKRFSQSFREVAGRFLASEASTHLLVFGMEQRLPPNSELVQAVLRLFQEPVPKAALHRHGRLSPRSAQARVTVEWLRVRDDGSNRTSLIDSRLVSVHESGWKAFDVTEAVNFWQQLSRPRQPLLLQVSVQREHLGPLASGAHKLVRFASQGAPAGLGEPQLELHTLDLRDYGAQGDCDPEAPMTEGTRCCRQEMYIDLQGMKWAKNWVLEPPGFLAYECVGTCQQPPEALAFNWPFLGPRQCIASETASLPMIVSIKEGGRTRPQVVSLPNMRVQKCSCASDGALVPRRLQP
Chain of Follistatin-related protein 3 (Homo sapiens) (O95633 whole entry, looked up): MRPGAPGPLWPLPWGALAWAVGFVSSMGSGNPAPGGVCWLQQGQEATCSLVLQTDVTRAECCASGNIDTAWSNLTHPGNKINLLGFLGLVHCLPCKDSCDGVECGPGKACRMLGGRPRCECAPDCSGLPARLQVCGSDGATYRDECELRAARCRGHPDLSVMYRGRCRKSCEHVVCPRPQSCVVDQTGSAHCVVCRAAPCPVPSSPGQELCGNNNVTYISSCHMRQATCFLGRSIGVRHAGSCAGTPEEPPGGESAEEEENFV

On to `CC(C)C[C@@H]1NC(=O)[C@@H]2C[C@H](C(=O)NCCCCCCNC(=O)CS)[C@H](c3ccc(O)cc3)N2C1=O`, for which the composite z-score in [1] is 1.57; in assay [2], -0.0965; in assay [3], 0.254; in [5], 1.45; in assay [6], 1.26; in [7] it was 0.672. The composite z-score was 1.47 in assay [8]; 1.27 in assay [9]; -0.0334 in assay [10]; 1.48 in assay [11]; 0.734 in assay [13]; 1.06 in [14]. The composite z-score in [15] is 0.152; in [16] it was -0.0495; in assay [17], -0.0211; in assay [18], 0.693; in assay [19], 0.469; in [20], 1.76. For the same molecule, the values for the z-score in [4] and in assay [12] were -1.1 (inactive) and 0.388, respectively.

On to `COCCCNC(=O)[C@]1(Cc2ccccc2N=[N+]=[N-])N=C(c2ccc(OCCCO)cc2)O[C@@H]1c1ccccc1`, for which the composite z-score in assay [1] was 1.5; in assay [2], 1.23; in assay [3] it was 1.28; in assay [5], 0.612; in [6], 1.25; in assay [7], -0.137. Besides, the composite z-score was 0.597 in [8]; -0.425 in assay [9]; 0.97 in assay [10]; 0.565 in assay [11]; -0.263 in [13]; 2.24 in [14]. In addition, the composite z-score in assay [15] was 0.908; in assay [16], -0.118; in [17], 0.0638; in assay [18], -0.661; in [19], 1.69; in assay [20], 2.32. In addition, the z-score is 1.08 (inactive) in assay [4] and -1.69 in [12].

On to `CCCCCCCCCCC(O)C1C=CC2C(=O)N(C)C(=O)C2N1Nc1ccccc1` (stereo not given), for which the composite z-score in assay [1] was -1.02; in [2], -0.0132; in assay [3], 0.937; in assay [5], -1.09; in assay [6], -1.09; in assay [7] it was -1.33. In addition, the composite z-score was -1.54 in assay [8]; -1.22 in assay [9]; 1.17 in assay [10]; 0.164 in assay [11]; -2.42 in [13]; 0.194 in [14]. Also, the composite z-score in assay [15] was 1.19; in [16], -0.252; in assay [17], -0.121; in [18], 0.101; in [19], 0.504; in assay [20], -0.868. For the same molecule, the z-score was 0.953 (inactive) in assay [4] and -0.28 in assay [12].

As for `C[C@@]1([C@@H](NS(=O)(=O)c2cccc3cccnc23)c2ccc(-c3ccccc3)cc2)C[C@H]1C1CCCCC1`, the composite z-score in assay [1] is 0.15; in assay [2] it was 0.778; in assay [3], 1.19; in [5], -0.0983; in assay [6], -0.472; in [7], 0.0823. The composite z-score in assay [8] is 0.49; in assay [9], -0.473; in assay [10] it was 0.638; in assay [11], 0.917; in assay [13], -0.504; in [14], 1.02. For the same molecule, the composite z-score amounted to 1.38 in [15]; 0.122 in assay [16]; 1.05 in [17]; 2 in assay [18]; 0.562 in assay [19]; 0.33 in assay [20]. Also, the z-score in [4] was -1.19 (inactive); in assay [12] it was -0.479.

Turning to `[N-]=[N+]=NCc1ccccc1[C@H]1OC(c2ccc(OCCCO)cc2)=N[C@@]1(CCS(=O)(=O)c1ccccc1)C(=O)O`, the composite z-score in assay [1] is 0.94; in [2] it was 0.224; in assay [3] it was 0.906; in [5], 0.283; in [6] it was 0.0448; in assay [7] it was -0.371. For the same molecule, the composite z-score was -0.0142 in assay [8]; -0.697 in [9]; 0.839 in assay [10]; 0.746 in assay [11]; -0.266 in [13]; 0.461 in [14]. The composite z-score in [15] was -0.331; in assay [16], -0.15; in assay [17] it was -0.156; in [18], -0.246; in [19], 0.703; in assay [20] it was -0.553. The z-score in assay [4] is 0.436 (inactive); in assay [12] it was -1.98.
